# IDE inh: inhibitors of human insulin-degrading enzyme in cells | hit rate 0.41% among 320,000 | inhibition, % at 5.59 µM | P14735 | HEK cells, FAbetaB cleavage, fluorescence polarization;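 active = percent inhibition above the average of all tested compounds plus 3 SD, set per screening campaign, cut at about 16% in these data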;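 note: IDE supplied by intact live HEK cells; FP after avidin binding of uncleaved biotin substrate so inhibition keeps polarization high; 0% = DMSO wells and 100% = 60 µM reference IDE inhibitor Ii1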
# IDE act: activators of human insulin-degrading enzyme in cells; hit rate 0.073% among 340,000; HEK cells, FAbeta-B cleavage, fluorescence polarization; 0% vehicle, 100% cell-free pure enzyme wells; AID 493087; P14735; activation, % at 5.96 µM;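 active = activation above the mean of all tested compounds plus 3 SD, set per screening campaign, cut at about 17% in these data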
# TPT1 inh: C. albicans TPT1 enzyme inhibition; recombinant caTPT1, FP RNA substrate dephosphorylation; inhibition, % at 5 µM; hit rate 0.81% among 300,000;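 active = inhibition above the mean of all tested compounds plus 3 SD, set per screening campaign, cut at about 24% in these data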;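 note: plate controls were DMSO alone for no effect and ferristatin control at 100 nM for full effect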
# Myeloid diff 2: myeloid differentiation induction | ER-HoxA9 myeloid progenitors, lysozyme-GFP differentiation, flow cytometry | calls only at 10 µM | hit rate 1% among 360,000;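 active = normalized GFP-positive differentiation at or above the plate's own cutoff, the solvent-only control mean plus 3 SD; inconclusive = no clear call, values can overlap the other calls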;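 note: cells exposed to compound for four days before flow analysis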
# CRFR2-BP antag: blocks CRF-induced signaling of the CRF-BP/CRF-R2 complex. inhibition, % at 11.8 µM. hit rate 0.59% among 350,000. HEK293 CRF-R2/CRF-BP, CRF-induced calcium fluorescence;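 active = inhibition of the ligand-induced calcium signal above about 50% at the single tested concentration, limit read from the data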
# CRFR2-BP ag: CRF-BP/CRF-R2 complex agonism | HEK293 CRF-R2/CRF-BP, calcium dye fluorescence (FLIPR); percent of saturating CRF peptide response | activation, % at 13.2 µM | hit rate 0.46% among 350,000 | AID 588473;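 active = activation of at least 50%, plus an integration ratio under a set limit after plate pattern correction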;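 note: plate controls were neutral control wells without compound for no effect and CRF at EC100 for full effect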
# caTPT1 confirm: confirmation of Candida albicans TPT1 inhibitors. shares compounds with TPT1 inh. inhibition, % at 5 µM. hit rate 74% among 2,400. recombinant caTPT1, fluorescence polarization, RNase T1 coupled;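 active = inhibition above the primary screen limit, the mean inhibition of all tested compounds plus 3 SD, cut at about 25% in these data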
# RNase T1 inh: RNase T1 inhibition in TPT1 counter-screen | AID 2153 | shares compounds with TPT1 inh | hit rate 83% among 2,400 | RNase T1 cleavage, fluorescence polarization, 1536-well | inhibition, % at 5 µM;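 active = inhibition above the solvent-only control well mean plus 3 SD, limit set per screening run, cut at about 23% in these data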;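 note: plate controls were DMSO wells with enzyme for no effect and wells without RNase T1 for full effect; inhibitors block cleavage so intact labeled substrate keeps polarization high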
# Target sequence (P00651 whole entry, looked up): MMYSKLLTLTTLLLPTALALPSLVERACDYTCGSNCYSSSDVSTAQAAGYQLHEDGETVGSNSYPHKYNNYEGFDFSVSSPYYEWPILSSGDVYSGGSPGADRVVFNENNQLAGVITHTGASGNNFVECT
# Active calls of the source: *; i = inactive; ? = inconclusive; · = no result shown; + = active, no number. Only some compounds are listed: those with a hit (about 2.6% of all), similar ones and a draw of the others.
SMILES,IDE inh,IDE act,TPT1 inh,Myeloid diff 2,CRFR2-BP antag,CRFR2-BP ag,caTPT1 confirm,RNase T1 inh
CCCNC(=O)c1c(N)n(Cc2ccco2)c2nc3ccccc3nc12,10,·,15,·,-26,23,·,·
CCCCn1c(O)c(/C=N/NC(=O)c2ccncc2)c(=O)[nH]c1=S,1,6,30*,i,-28,4,20,29*
CN1C(=O)/C(=C\c2ccc(N3CCCCC3)o2)C(=O)NC1=S,9,-14,113*,i,-69,130*,142*,136*
Cc1ccnc(NS(=O)(=O)c2ccc(N=Cc3c(O)n(C)c(=O)n(C)c3=O)cc2)n1,4,-10,85*,i,0,15,62*,77*
Cc1nc2ccccc2c(=O)n1-c1cccc([N+](=O)[O-])c1,2,1,-3,i,10,-2,·,·
Cc1cccc(-n2c(O)c(C=Nc3ccc(S(N)(=O)=O)cc3)c(=O)[nH]c2=O)c1,2,-3,30*,i,-6,-1,8,11
Cc1ccc(-n2c(O)c(/C=N/NC(=O)c3ccncc3)c(=O)[nH]c2=O)cc1,6,0,30*,i,41,1,47*,56*
CCN(CC)c1ccc(N=Cc2c(O)n(-c3cc(OC)ccc3OC)c(=O)[nH]c2=O)cc1,2,-7,93*,i,10,16,76*,88*
Cc1ccsc1/C=C1\C(=O)NC(=S)N(C)C1=O,6,3,-2,i,3,1,·,·
CCn1c(O)c(C=Nc2ccc(S(N)(=O)=O)cc2)c(=O)[nH]c1=S,1,-6,7,i,-23,9,·,·
COc1ccc(OC)c(N2C(=O)/C(=C/c3ccco3)C(=O)NC2=S)c1,2,·,68*,·,8,2,55*,27*
O=C1Nc2cc(C(=O)N3CCC4(CC3)OCCO4)ccc2NC1CSCc1cccc(F)c1 (stereo unspecified),4,·,61*,·,·,·,96*,101*
COC1/C=C/C=C(\C)Cc2cc(O)c(Cl)c(c2)N(C)C(=O)CC(OC(=O)C(C)C)C2(C)OC2C(C)C2CC1(O)NC(=O)O2 (stereo unspecified),·,1,·,·,8,-1,·,·
O=P(/C=C1\OCc2ccccc21)(Oc1ccccc1)Oc1ccccc1,·,·,·,i,·,·,·,·
CN1CC(C#N)C2(O)c3ccccc3CCC2C1 (stereo unspecified),6,2,-1,i,10,2,·,·
CC1([N+](=O)[O-])COP(=O)(NC2CC2)OC1 (stereo unspecified),·,4,·,i,2,-1,·,·
C=C(C)C(Cc1c(OC)ccc(C(=O)/C=C/c2ccc(O)cc2)c1O)OO (stereo unspecified),3,-1,·,i,-1,3,·,·
COc1ccc(CCn2c(O)c(C=Nc3ccc(F)cc3)c(=O)[nH]c2=O)cc1OC,6,·,0,i,-11,4,·,·
O=C1NCN(c2ccccc2)C12CCN(C(c1ccnc3ccccc13)c1nnnn1C1CCCCC1)CC2 (stereo unspecified),·,·,·,i,·,·,·,·
Cc1cc(/C=C2\C(=O)NC(=O)N(Cc3ccco3)C2=O)c(C)n1-c1ccc(O)cc1,0,-1,20,i,-2,1,·,·
CN(Cc1cccc(-c2ccncc2)c1)C(=O)Oc1ccccc1Cc1ccccc1,·,·,·,i,·,·,·,·
O=C1NC(=O)N(c2ccccc2)C(=O)/C1=C/C=C/c1ccco1,7,-9,19,i,-43,2,·,·
CC(C)CNC(=O)c1c(N)n(Cc2ccco2)c2nc3ccccc3nc12,12,0,28*,i,-39,19,16,23*
Cn1c(O)c(/C=N/NC(=O)c2ccncc2)c(=O)n(C)c1=S,3,·,116*,i,2,11,101*,111*
Cc1nn(Cc2ccccc2)c(Cl)c1C(=O)Nc1ccc(OC(F)(F)F)cc1,1,1,-1,i,8,0,·,·
SMILES,IDE inh,IDE act,TPT1 inh,Myeloid diff 2,CRFR2-BP antag,CRFR2-BP ag,caTPT1 confirm,RNase T1 inh
O=c1[nH]c(=O)n(CCc2ccc(F)cc2)c(O)c1C=NCCCn1ccnc1,3,6,39*,i,3,0,33*,44*
C=CCn1cc(C=C2C(=O)NC(=O)NC2=O)c2ccccc21,5,-1,25*,+,-21,14,40*,52*
CN(C)/C=C1/C(=O)NC(=O)N(CCNc2ncc(C(F)(F)F)cc2Cl)C1=O,2,-1,29*,i,-12,0,24,34*
O=c1[nH]c(=O)n(CCC2=CCCCC2)c(O)c1C=NCCCn1ccnc1,2,-5,16,i,0,1,·,·
O=C(O)Cn1cc(/C=C2\C(=O)NC(=O)N(c3ccc(Cl)cc3)C2=O)c2ccccc21,6,-5,40*,i,2,10,42*,53*
O=c1[nH]c2ccccc2n1C1CCN(C(CCc2ccccc2)c2nnnn2C2CCCCC2)CC1 (stereo unspecified),·,·,·,i,·,·,·,·
Clc1ccc2c(c1)C(OC1CN3CCC1CC3)c1ccccc1CS2 (stereo unspecified),8,-3,-1,i,-27,0,·,·
CC(C)OCCCNC(=O)c1c(N)n(Cc2cccs2)c2nc3ccccc3nc12,-8,8,26*,i,-1,-2,10,12
O=c1[nH]c(O)c(/C=C2/C=CC(c3cc(Cl)ccc3Cl)=N2)c(=O)[nH]1,9,-46,93*,+,-102,103*,108*,103*
COc1cc(N2CCOCC2)ccc1/C=C1\C(=O)NC(=O)N(Cc2cccs2)C1=O,0,3,23,i,-7,2,·,·
COc1cc(N2CCOCC2)ccc1/C=C1\C(=O)NC(=O)N(Cc2ccc3c(c2)OCO3)C1=O,7,3,27*,i,-17,5,46*,65*
Cc1cc(C)nc(NS(=O)(=O)c2ccc(N=Cc3c(O)n(C)c(=O)n(C)c3=O)cc2)n1,4,·,8,i,31,13,·,·
Cc1cc(/C=C2\C(=O)NC(=O)N(Cc3ccccc3)C2=O)c(C)n1-c1ccc(Cl)c(C(=O)O)c1,9,1,16,i,-11,6,·,·
CN1CCN(CCOC2c3ccccc3CSc3ccc(Cl)cc32)CC1 (stereo unspecified),0,1,55*,i,-32,-5,3,9
Nc1c([N+](=O)[O-])cc(F)c(N2CCNCC2)c1Br,0,-5,27*,i,9,1,9,10
